Compound activity deposited in PubChem BioAssay by several laboratories.
Rows were chosen to be rich in hits. Some 3.9% of all compounds tested hit in one or more screens of this group.
Autofluor counter: counter-screen for toxin protease inhibitors: compound fluorescence | compound autofluorescence counterscreen, microsphere flow cytometry; active compounds read high | fluorescence intensity (test concentration not listed) | AID 624483 | 3.1% of 360,000 active; in the data active means fluorescence intensity above about 16000; inconclusive means no clear call, values can overlap the other calls
SARS 3CLpro inh: SARS-CoV 3CLpro protease inhibition; recombinant SARS-CoV 3CLpro, quenched FRET peptide cleavage; inhibition, % at 6 µM; 0.14% of 290,000 active; in the data active means inhibition above about 12%
BoNT F protease: blocks Botulinum neurotoxin F light chain protease; AID 588497; 0.22% of 360,000 active; inhibition, % at 10 µM; Multiplex microsphere protease cleavage assay, flow cytometry; in the data active means inhibition above about 35%, passing the limit was not always enough; inconclusive means no clear call, values can overlap the other calls; further: plate controls were buffer without enzyme for full effect and enzyme alone for no effect
BoNT A protease: inhibitors of Botulinum neurotoxin A light chain protease; multiplex microsphere protease substrate cleavage, flow cytometry; inhibition, % at 10 µM; 0.17% of 360,000 active; AID 588499; further: plate controls were buffer without enzyme for full effect and enzyme alone for no effect
Anthrax LF prot: inhibitors of Bacillus anthracis lethal factor protease. multiplex microsphere protease cleavage assay, LF. 0.12% of 360,000 active. inhibition, % at 10 µM. AID 588501; further: plate controls were buffer without enzyme for full effect and enzyme alone for no effect
Target sequence (P15917 whole entry, looked up): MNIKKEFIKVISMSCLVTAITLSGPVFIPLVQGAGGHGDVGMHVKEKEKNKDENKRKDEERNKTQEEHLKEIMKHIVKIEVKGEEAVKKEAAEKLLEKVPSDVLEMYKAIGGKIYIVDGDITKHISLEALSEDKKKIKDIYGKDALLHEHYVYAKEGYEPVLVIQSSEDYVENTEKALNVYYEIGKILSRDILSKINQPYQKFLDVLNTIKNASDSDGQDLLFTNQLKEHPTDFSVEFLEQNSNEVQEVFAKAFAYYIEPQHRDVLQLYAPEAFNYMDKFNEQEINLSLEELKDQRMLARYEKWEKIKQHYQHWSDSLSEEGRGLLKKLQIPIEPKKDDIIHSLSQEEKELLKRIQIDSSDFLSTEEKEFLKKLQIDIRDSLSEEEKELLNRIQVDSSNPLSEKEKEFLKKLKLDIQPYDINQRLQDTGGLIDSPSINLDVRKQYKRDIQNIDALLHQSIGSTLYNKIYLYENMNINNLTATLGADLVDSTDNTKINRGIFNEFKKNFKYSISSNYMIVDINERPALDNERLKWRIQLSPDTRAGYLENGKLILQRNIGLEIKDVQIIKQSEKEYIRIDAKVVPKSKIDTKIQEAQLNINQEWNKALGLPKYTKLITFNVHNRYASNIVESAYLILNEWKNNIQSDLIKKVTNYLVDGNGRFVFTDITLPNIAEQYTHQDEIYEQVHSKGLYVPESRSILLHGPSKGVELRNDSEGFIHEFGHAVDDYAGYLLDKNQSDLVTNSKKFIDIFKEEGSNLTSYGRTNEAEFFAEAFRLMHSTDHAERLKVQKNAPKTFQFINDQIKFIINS
CCHFV vOTU inh: CCHFV vOTU protease inhibition; AID 651958; 0.55% of 370,000 active; Pep-AMC fluorescence; inhibition, % at 11.5 µM; in the data active means inhibition above about 30%; further: 0% = vehicle wells with enzyme and 100% = no enzyme wells
* = called active by the depositor; ? = inconclusive; nt = not tested or not shown; ! = a repeat was not active. Unless noted, no stated cut-off is given here; in the data, active means inhibition above about 30%; inconclusive means no clear call, values can overlap the other calls; inactive means below that.

SMILES	Autofluor counter	SARS 3CLpro inh	BoNT F protease	BoNT A protease	Anthrax LF prot	CCHFV vOTU inh
CCCCOc1ccc(/C=C(\C#N)C(=O)NC2CC2)cc1	3581	nt	50.5*	9.9	?	11.5
CCn1c(=O)cc(SCC(=O)Nc2ccc3c(c2)OCCO3)c2ccccc21	20714*	4.9	9.7	7.4	-3.5	-7.7
COc1ccc(S(=O)(=O)N2CCCCC2)cc1NC(=O)CCOc1cc(C)ccc1C	8685	nt	-2.7	-0.2	-7.7	-9.7
O=C(O)c1ccc(N=Nc2c(O)[nH]c3ccc(Br)cc23)cc1	3679	1.1	9.1	2.8	11.1	19.2
C=Cc1c(C)c2cc3[nH]c(cc4nc(cc5nc(cc1[nH]2)C(C)=C5CCC(=O)O)C(CCC(=O)O)=C4C)c(C)c3C=C	6983	nt	-8.9	42.9*!	7.5	18.6
CC(C)CSc1ncnc2c1oc1nc3c(cc12)COC(C)(C)C3	20132*	-0.4	-2.8	-1.2	1.5	15.1
O=C(O)CSc1nc2c(c(=O)[nH]1)CCCC2	24867*	-7.8	-8.6	-7.7	-1.5	-8.9
Cc1nc(-c2ccccc2)cc(N2CCCC2)n1	23051*	0.5	1.5	?	-0.9	2.3
COCCCNC(=O)CN1C(=O)c2cccc3cccc1c23	3132	-6.3	23.5	0.7	5.3	-0.9
CCN(CC)C(=O)CSc1nnc(-c2ccc(S(=O)(=O)N3CCCC3)cc2)o1	22144*	-1.1	-1.4	?	-1.0	-2.0
O=C(O)c1cc(NCc2ccccc2C(F)(F)F)ccc1N1CCOCC1	22050*	-0.6	-1.6	?	-0.2	2.0
COc1ccc(C2=NOC3(CC(=O)N(c4ccc5ccccc5c4)C3=O)C2)c(OC)c1 (stereo not given)	17080*	-3.9	-6.9	?	-2.2	6.4
CC1=C(C(=O)NC2CCCc3c2cnn3-c2cc(F)cc(F)c2)OCCO1 (stereo not given)	6678	-7.9	1.4	-4.3	-2.0	-6.2
c1ccc(-c2nc(-c3ccco3)cs2)nc1	22107*	3.2	1.2	0.8	0.7	-8.3
O=C1[C@H]2[C@@H](C(=O)N1c1cc(Cl)cc(Cl)c1)[C@]1(C(=O)Nc3ccccc31)N1CCC[C@@H]21	20946*	7.8	-1.0	-0.4	-2.4	-1.1
Cc1ccc(C)c(NC(=O)CS(=O)(=O)c2cccc3nsnc23)c1	4594	6.8	-1.7	-0.3	3.8	-1.1
CCOCCn1c(=NC(=O)c2ccc(S(=O)(=O)N3CCOCC3)cc2)sc2cc(S(N)(=O)=O)ccc21	5828	-3.8	-3.0	-0.7	-7.2	-2.4
Cc1c(Cl)cccc1N1C(=O)c2ccccc2C1=O	25160*	-3.1	-7.1	?	-3.5	16.4
O=C(NCc1cccnc1)Nc1cccc(NC(=O)NCc2cccnc2)c1	27382*	-5.2	-13.0	-7.7	-2.8	-2.8
Cn1cccc1CNCc1ccccc1Cl	18677*	-1.7	-8.5	2.4	-3.7	-6.1
CC(=O)OCC(=O)C1(O)CCC2C3CCC4=CC(=O)C=CC4(C)C3C(O)CC21C (stereo not given)	6462	1.7	-5.6	-1.2	-0.5	-4.9
N#C[C@@H]1N[C@H](CO)[C@@H]1c1ccccc1	nt	nt	nt	nt	nt	-3.8
Cc1ccc(NS(=O)(=O)c2ccc(C(=O)N3CC(C)CC(C)C3)cc2)cc1 (stereo not given)	?	nt	?	2.6	9.7	1.2
CCCOC(=O)Nc1nnc(CCC)s1	21272*	1.9	10.0	7.0	2.0	-1.1
CCOC(=O)c1ccc(NC(=O)N2CCCCC2)cc1	3015	3.9	-5.6	0.2	0.1	nt
SMILES	Autofluor counter	SARS 3CLpro inh	BoNT F protease	BoNT A protease	Anthrax LF prot	CCHFV vOTU inh
O=c1oc2c(CN3CCOCC3)c(O)ccc2c2c1CCC2	20943*	-2.0	-6.6	-3.8	-0.3	-327.5
O=C(NCc1ccccc1Br)c1cccs1	3304	nt	-2.9	0.0	0.2	0.6
CCSCCNC(=O)c1cc(-n2cnnc2)ccc1Cl	21120*	-2.1	2.0	?	-10.5	-1.8
O=C1NN(c2ccccc2)C(=O)/C1=C\c1ccccc1OCC(=O)N1CCOCC1	21121*	6.2	3.7	4.8	-16.7	7.2
Cc1cc(NC(=O)Cn2nnc(-c3ccccc3NC(=O)c3ccccc3F)n2)no1	3525	-2.8	8.3	-0.2	1.6	13.3
CCN(CC)c1ccc(/C=C/C(=O)c2ccc(Br)cc2)cc1	30707*	-2.9	81.2*	61.7*	42.3*	7.6
COCCn1c(=S)[nH]c2cc(C(=O)N3CCN(c4ccccc4OC)CC3)ccc2c1=O	22207*	2.4	-3.5	?	1.2	-10.1
CC(C)(C)CC(=O)NC(=S)Nc1ccccc1C(F)(F)F	24827*	1.4	-3.2	-2.6	-0.8	17.3
N#C/C(=C\c1ccccc1)C(=O)NCc1ccc(F)cc1	5815	-1.8	1.0	0.0	-1.1	-19.1
CCOC(=O)c1sc(NC(=O)CSc2n[nH]c(-c3ccncc3)n2)c(C#N)c1C	nt	-6.1	nt	nt	nt	8.5
Cc1ccc(CNC(=O)CCCOc2cc(=O)n(C)c3ccccc23)o1	6564	3.6	-9.5	-0.7	-7.9	-5.4
COC(=O)c1cn(CCOc2ccc(C)cc2)c2ccccc12	22793*	2.0	-3.2	-1.9	-2.7	7.9
COc1cccc(S(=O)(=O)NCc2ccc(C(=O)NCc3ccco3)cc2)c1	25859*	-5.3	-5.9	-6.4	0.7	-13.2
CCOC(=O)C1CCCN(C(=O)c2cc3c(C)nc4ccccc4c3o2)C1 (stereo not given)	22194*	-8.9	3.1	0.2	0.9	-2.4
Cc1ccc(NCCC(=O)c2cccc([N+](=O)[O-])c2)cc1	10591	-0.3	1.5	0.1	-3.3	0.1
COc1nc(-c2ccccc2)ccc1-c1noc(-c2cccnc2)n1	23960*	-3.8	-5.4	-2.5	-1.5	-7.1
Cc1ccc(NC(=O)C(C)S)cc1 (stereo not given)	2976	-1.8	-12.8	-3.6	-4.4	3.0
O=c1ccnc(SCc2ccccc2Cl)[nH]1	16496*	4.4	-0.1	-0.5	0.8	-1.0
O=C(NC1CCCCCC1)c1cc(S(=O)(=O)N2CCOCC2)ccc1F	5293	4.8	0.9	-0.2	1.5	1.6
CC1CCc2sc(C(=O)NCCCn3ccnc3)cc2C1 (stereo not given)	4998	3.6	-2.9	0.1	2.7	4.5
N#CCCN1CCN(C2=NC(=O)C(=C3CCCCC3)S2)CC1	22432*	0.6	0.3	0.4	-1.7	-4.5
COCCNc1nc(NCCN2CCNC2=O)c2sc(-c3ccccc3)cc2n1	3964	nt	-1.1	0.1	-3.7	-0.6
CCCN1C=CC(=C/C=C(\C#N)C(=O)OCC)C=C1	nt	2.7	nt	nt	nt	nt
